According to PubChem BioAssay (NCATS):
Inconclusive results are not listed. Calls of active or inactive are those of the source. The call rests on the fitted dose curve; in most records, active means well fitted curve in the direction sought with a large enough effect; inconclusive means small, poorly fitted or top-dose-only effect, or another doubt; inactive means no such curve, though single readings can be large or run the other way.

assay: qHTS for Inhibitors of the vitamin D receptor (VDR): Hit Validation using a Texas Red Assay (AID 602201); settings: VDR coregulator binding, Texas Red fluorescence polarization, agonist-bound VDR ligand-binding domain; series mostly up to 57.1 µM
Method in brief: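 Fluorescence polarization with 1.5 uM VDR-LBD, LG19078 and 7 nM Texas Red (final). After 2 hours at ambient temperature, read at Ex 595 nm/Em 615 nm.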
Potency means the concentration at half of the fitted maximal effect.

| Structure (SMILES) | Potency |
| --- | --- |
| O=c1[nH]c(/C=C\c2cccc(Cl)c2)nc(O)c1[N+](=O)[O-] | inactive |
| FC(F)(F)c1cccc(Sc2nc(-c3ccccc3)nnc2C(F)(F)F)c1 | inactive |
| [O-]/[N+](=C\c1ccccc1)c1ccc(Br)cc1 | inactive |
| COc1cccc(C(=O)Oc2ccccc2/C=C\C(=O)c2cc3ccccc3o2)c1 | 3.16 µM (active) |
| O=C(/C=C/c1ccccc1F)c1cccc([N+](=O)[O-])c1 | 3.16 µM (active) |
| CC(C)c1ccc(/C=C/c2[nH]c(=O)[nH]c(=O)c2[N+](=O)[O-])cc1 | inactive |
| COc1ccc(Cl)cc1NC(=O)CCS(=O)(=O)c1nc(-c2cccs2)cc(C(F)(F)F)n1 | 11.2 µM (active) |
| O=C(O)CSc1cc(NS(=O)(=O)c2cccc([N+](=O)[O-])c2)c2ccccc2c1O | 2.82 µM (active) |
| O=C(COc1ccc(Cl)cc1)Nc1sc2c(c1C(=O)Nc1cccc(Cl)c1)CCCC2 | 8.91 µM (active) |
| CCOC(=O)c1c(C)oc2c1c1c(c3ccccc32)OCN(Cc2cccnc2)C1 | 20 µM (active) |
| NS(=O)(=O)c1ccc(NC(=O)c2nc(S(=O)(=O)Cc3ccccc3F)ncc2Cl)cc1 | 3.16 µM (active) |
| Cc1cc(C)nc(S/C=C/C(=O)c2ccccc2F)n1 | 7.94 µM (active) |
| O=C(/C=C/c1ccc([N+](=O)[O-])cc1)c1cccs1 | 25.1 µM (active) |
| CCOC(=O)c1c(-c2ccccc2)csc1NC(=O)c1nc(S(=O)(=O)CC)ncc1Cl | 3.55 µM (active) |
| CSc1nnc(NC(=O)c2nc(S(=O)(=O)Cc3ccccc3)ncc2Cl)s1 | 28.2 µM (active) |
| O=C(CCCSc1ccc(Cl)cc1)Nc1cc(S(=O)(=O)N2CCOCC2)ccc1O | 7.94 µM (active) |
| COc1cccc(C(=O)C(C#N)=C(SC)SC)c1 | inactive |
| O=C(Oc1ccccc1/C=C\C(=O)c1cc2ccccc2o1)c1ccccc1 | 8.91 µM (active) |
| O=C1Nc2ccccc2/C1=C/C(=O)c1cccs1 | 28.2 µM (active) |
| CCOC(=O)CS(=O)(=O)c1nc(-c2ccccc2)cc(C(F)(F)F)n1 | inactive |

| Structure (SMILES) | Potency |
| --- | --- |
| O=C1/C(=C/c2cccc([N+](=O)[O-])c2)CCc2ccccc21 | 31.6 µM (active) |
| CCc1ccc(-n2nc3cc(C)c(N)cc3n2)cc1 | 15.8 µM (active) |
| Cc1cc(Br)cc2c1N(Cc1ccccc1OC(C)C)C(=O)C2=O | 11.2 µM (active) |
| O=C(/C=C/c1cccc([N+](=O)[O-])c1)c1ccc2c(c1)OCCO2 | 14.1 µM (active) |
| CN1C(=O)/C(=N\OC(=O)c2ccccc2Cl)c2ccccc21 | 31.6 µM (active) |
| CCOc1ccc(/C=C/C(=O)c2c(O)cc(C)oc2=O)cc1 | 25.1 µM (active) |
| CC(=O)Nc1cccc(C(=O)/C=C/c2ccc(C)cc2)c1 | inactive |
| O=c1[nH]c(/C=C/c2ccc(Cl)cc2Cl)c([N+](=O)[O-])c(=O)[nH]1 | inactive |
| CCOc1cc(/C=C2\COc3ccccc3C2=O)cc(Br)c1OCC(=O)N(C)C | inactive |
| O=C(O)CN1C(=O)/C(=C\c2cc(Br)ccc2OCc2ccc(F)cc2)SC1=S | inactive |
| O=C1C(C2=C(O)c3ccccc3C2=O)=Nc2ccccc21 | inactive |
| CCc1oc2ccccc2c1C(=O)CCN1CCCCC1 | 3.55 µM (active) |
| CN(C)c1ccc(C(=S)N2CCN(c3ccc([N+](=O)[O-])cc3)CC2)cc1 | inactive |
| CCS(=O)(=O)c1oc(-c2ccc(F)cc2)nc1S(=O)(=O)c1ccccc1 | 7.08 µM (active) |
| O=S1OC(c2ccccc2)c2cc(Cl)ccc21 (stereo not given) | 7.08 µM (active) |
| O=C1OC(NC(=O)c2ccccc2)C(n2cc(CO)nn2)=C1Cl (stereo not given) | inactive |
| Cc1ccc(C(=O)NC2(O)C(=O)c3ccccc3C2=O)cc1C | inactive |
| O=C(/C=C/c1cccc([N+](=O)[O-])c1)c1cccs1 | 14.1 µM (active) |
| CCOC(=O)/C(C#N)=C1\C(=O)N(Cc2ccccc2)c2ccccc21 | inactive |
| Cc1ccc(NC(=O)C2=C(c3ccccc3)S(=O)(=O)CCS2(=O)=O)cc1 | 10 µM (active) |
